Screens from PubChem.
Mito fusion act = qHTS Assay for Small Molecule Inhibitors of Mitochondrial Division or Activators of Mitochondrial Fusion; S. cerevisiae fusion-defective mutant growth rescue, CellTiterGlo 48 h; Potency, µM (top dose mostly 46.1 µM), for inactives: at the top dose growth rescue (activation), hits mostly activators; AID 485298, 2010; actives 0.23% (n = 320,000); further: % of control where 0% means no effect; nearly all actives have a fitted effect of over 45% in size
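Temperature-sensitive fusion-defective S. cerevisiae (e.g. fzo1-1, mgm1-5) were grown with compound in YPEG medium (3% ethanol, 3% glycerol) for 48 hours at 37C. Growth rescue was measured as viability by CellTiterGlo luminescence after 10 minutes at ambient.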
aSyn rescue = qHTS of alpha-syn Inhibitors. Yeast expressing alpha-synuclein, growth rescue, BacTiter-Glo, 24 h. Potency, µM (top dose mostly 46.1 µM), for the others: top-dose growth rescue (activation), hits mostly activators. actives 0.14% (n = 370,000); further: % of control where 0% means no effect; nearly all actives have a fitted effect of over 65% in size
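Galactose-induced alpha-syn yeast (OD600=0.02, raffinose-pregrown) + pinned cpd, 24 hr, 30 deg C; growth by BacTiter-Glo luminescence. Growth restoration scores as activation.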
A-T KAP1 phos = qHTS Assay for Identifying a Potential Treatment of Ataxia-Telangiectasia; F2112 A-T fibroblasts, KAP-1 phosphorylation AlphaLISA; neocarzinostatin DNA damage 30 min before lysis; Potency, µM (series often up to 57.5 µM), for inactives: top-dose activation, most hits filed as activators; actives 0.19% (n = 320,000); AID 485349, 2010; further: % of control where 0% means no effect; nearly all actives have a fitted effect of over 45% in size
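ATM-like activity read as KAP-1 phosphorylation via AlphaLISA donor/acceptor antibody pairs after lysis and 6 hr at 25C. Cells were ATM-null patient fibroblasts (F2112, hTERT), dosed 60 min, then exposed to the DSB inducer NCS for 30 min.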
TDP-43 yeast inh = qHTS of TDP-43 Inhibitors; TDP-43 expressing yeast growth rescue, BacTiter-Glo, 24 h; Potency, µM (titrated, usually from 46.1 µM), for the others: at the highest dose growth rescue (activation), usual class: activators; actives 1.8% (n = 410,000); AID 652104, 2013; further: % of control where 0% means no effect; nearly all actives have a fitted effect of over 50% in size
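Yeast cells expressing TDP-43 under galactose induction are exposed to compounds for 24 hr at 30 deg C. BacTiter-Glo luminescence measures growth, so protective compounds score as activators.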
GRP78 ERSR act = qHTS for Inducers of the Endoplasmic Reticulum Stress Response (ERSR) in Human Glioma: qHTS. U87-MG GRP78 promoter luciferase reporter, 16 h. Potency, µM, without a hit: top-dose activation, most hits filed as activators. actives 0.02% (n = 420,000). AID 602332, 2012; further: series mostly up to about 76 µM; % of control where 0% means no effect; nearly all actives have a fitted effect of over 35% in size
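ERSR induction read as luciferase luminescence (Bright-Glo, 10 min at room temperature) in stably transfected human U87-MG glioma cells exposed to compounds for 16 h, using GRP78 as sensor.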
Abeta rescue = qHTS for compounds that reverse cellular toxicity of Amyloid beta (A-beta) peptide in yeast: Primary Screen | Potency, µM (series often up to 46.1 µM), hits mostly activators | yeast expressing A-beta42, growth rescue, OD600, 48 h; response scale: 0% DMSO, 100% iron-clioquinol control | actives 0.063% (n = 410,000); further: nearly all actives have a fitted effect of over 55% in size
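Yeast growth medium received pinned compounds, then yeast cells expressing toxic A-beta were added; plates incubated at 30 C for 48 hr. Growth read as absorbance at 600 nm, normalized to DMSO and equimolar FeCl3 plus clioquinol controls.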
Active calls of the source: *; i = inactive; ? = inconclusive; . = no result given; [ ] = dose if it differs, or a comment. Rows were chosen to be rich in hits. Some 2.1% of all compounds tested hit in one or more screens of this group. The call rests on the fitted dose curve; in most records, active means well fitted curve in the direction sought with a large enough effect; inconclusive means small, poorly fitted or top-dose-only effect, or another doubt; inactive means no such curve, though single readings can be large; an effect the other way counts as inactive or inconclusive. Potency means the concentration at half of the fitted maximal effect.

SMILES	Mito fusion act	aSyn rescue	A-T KAP1 phos	TDP-43 yeast inh	GRP78 ERSR act	Abeta rescue
O=C(NCCc1nnc2n1CCN(Cc1c(F)cccc1F)CC2)c1ccco1	.	.	.	.	-7%	.
CCOC(=O)N1CCN(C(=O)c2ccc3oc(CCCc4ccccc4)nc3c2)CC1	8%	6%	6%	16µM*	-6%	i
CN1/C(=C/C=C(C#N)C#N)C(C)(C)c2ccccc21	-3%	-1%	-1%	-9%	-1%	i
Cc1ccc(C)c(NC(=S)NNc2ccc(F)cc2F)c1	-18%	-3%	-9%	13µM*	-15%	?
CC(C)C[C@@H](/C=C/S(C)(=O)=O)NC(=O)[C@H](CC(C)C)NC(=O)[C@H](CC(C)C)NC(=O)OCc1ccccc1	.	.	.	.	1%	.
COc1ccc(-c2noc(CSc3nc(N)cc(=O)[nH]3)n2)cc1	4%	2%	-1%	4%	2%	i
C#CCCCO/N=C1/C[C@@H](O)[C@@H](O)[C@@H]2[C@@H]3C(=O)N(c4cccc(Oc5ccccc5)c4)C(=O)[C@H]3CC[C@H]12	.	.	.	.	-4%	.
O=C1COc2ccccc2N1Cc1ccc(Cl)cc1	1%	26%	1%	20µM*	-1%	i
O=C(NC(=S)Nc1ccc(S(=O)(=O)N2CCCCC2)cc1)c1cccs1	-3%	9%	9%	-7%	-3%	i
O=C1N2CCCc3cccc(c32)C12Nc1ccccc1S2 (stereo unspecified)	-4%	?	2%	20µM*	-3%	i
Cc1ccc(S(=O)(=O)NC(Cc2ccccc2)C(=O)NN)cc1 (stereo unspecified)	0%	-1%	-7%	2%	-2%	i
S=C(NCc1ccc2[nH]c3c(c2c1)CCCC3)Nc1ccccc1	?	?	-8%	18µM*	0%	?
COc1cccc(NC=C2C(=O)OC(C)(C)OC2=O)c1	2%	1%	12%	?	2%	i
C/C(=N\Nc1ccc(F)cc1F)c1ccccc1O	-11%	2%	8%	13µM*	5%	i
CCOc1ccc(Nc2c3c(nc4nncn24)CCC3)cc1	.	.	.	35µM*	-1%	i
O=C(Nc1ncc2c(n1)-c1ccccc1CC2)c1ccc(F)cc1	0%	5%	6%	10µM*	-2%	i
CC(=O)/C=C1\OCc2cc(OCc3ccccc3)ccc21	.	3%	.	10µM*	.	i
Cc1coc2cc3oc(=O)c(CCC(=O)N4CCCCC4)c(C)c3cc12	.	.	.	22µM*	-1%	i
COc1ccc(C(=O)/C(=C\c2ccco2)N2C=CC=CC2=C(C#N)C#N)cc1	-18%	4%	-4%	?	-14%	i
O=C(Cc1ccccc1)N(Cc1cccnc1)c1nc2c(Cl)cccc2s1	.	.	.	20µM*	-1%	i
Cc1cnc(C)c(-c2ccc(O)c(CN3CCN(C=O)CC3)c2)n1	.	.	.	.	-4%	.
CC(=O)c1ccc(N2CCN(c3ncccn3)CC2)cc1	25µM*	-2%	6%	12%	5%	i
CC(C)=N/N=C1/NC(=O)C(c2ccc(Cl)cc2)S1 (stereo unspecified)	.	2%	.	20µM*	-4%	?
Cc1sc2nc(-c3ccccn3)[nH]c(=O)c2c1-c1ccccc1	3%	?	?	18µM*	3%	i
Cc1c(C(=O)N2CCN(CC(=O)Nc3ccccc3Cl)CC2)oc2ccc(Br)cc12	?	-6%	1%	13µM*	-7%	i
SMILES	Mito fusion act	aSyn rescue	A-T KAP1 phos	TDP-43 yeast inh	GRP78 ERSR act	Abeta rescue
COc1ccc(-c2csc(C(O)c3ccc(F)c(OC)c3)n2)cn1 (stereo unspecified)	.	19%	.	35µM*	2%	i
Cc1cnc(-n2ncc(C(=O)NCc3cccnc3)c2C)nc1-c1ccc(F)cc1	.	.	.	.	-6%	.
CC(C)Cn1c(SCc2cccc(F)c2)nc2ccsc2c1=O	.	-9%	.	10%	-3%	i
CC(CCc1ccccc1)NC(=O)/C=C/c1ccc(F)cc1 (stereo unspecified)	11µM*	.	0%	.	.	.
Cc1ccc(CC2(C)C(=O)Nc3c(Cl)ccc(Cl)c32)cc1 (stereo unspecified)	.	18µM*	.	0%	11%	i
CCc1ccc(S(=O)(=O)NCc2nc(N3CCCC3)c3cccc(C)c3n2)cc1	.	.	.	.	-5%	.
Cc1ccc2nc(N(Cc3cccnc3)C(=O)CCc3ccccc3)sc2c1	.	.	.	?	-2%	i
Cc1cnc(SCC2CCCO2)nc1C1CCCN(C(=O)c2ccc(S(N)(=O)=O)cc2)C1 (stereo unspecified)	.	.	.	.	1%	.
Cc1cccc(C(=O)CC(=O)c2cc(Cl)ccc2O)c1	18%	?	4%	?	-8%	i
COc1ccc(CCNC(=O)CCc2cn(Cc3ccccc3Cl)c3ccccc23)c(OC)c1	.	.	.	13%	-2%	i
Cc1ncoc1C(=O)N1CCOc2ccc(CN3CCN(c4ccccn4)CC3)cc2C1	.	.	.	.	-8%	.
O=C(c1ccccc1Cl)c1c(O)c2ccccc2oc1=O	.	-14%	.	-11%	0%	i
Cc1nc(/C(N)=N/OC(=O)c2cccc(Cl)c2)c(C(F)(F)F)o1	8%	1%	7%	20µM*	1%	i
CN1C(=O)c2ccccc2N(C)C1c1ccccc1Cl (stereo unspecified)	11%	13%	0%[11.5 µM]	16µM*	-6%	i
O=C1C2C3C=CC(C3)C2C(=O)N1CN(Cc1ccccc1)CN1C(=O)C2C3C=CC(C3)C2C1=O (stereo unspecified)	-5%	6%	18%	5.6µM*	-3%	i
COc1ccc(CCNc2nc(-c3ccc(C)cc3)cc(C(F)F)n2)cc1OC	.	.	.	0%	-3%	i
